The list is not random: actives were taken first. Their share in the collection is about 3.8%.
GDH-TPI counter-1 – inhibits GDH-TPI coupling enzymes, artifact for Mtb FBA screen; inhibition, % at 4.8 µM; GDH-TPI coupled enzyme counterscreen, NADH absorbance; 360,000 tested, 1.2% active; AID 588335; in the data active = inhibition above about 30%;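 note: 0% = DMSO wells and 100% = wells lacking the enzyme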
PrPC TRFRET – cell surface PrPC inhibition, primary TR-FRET screen. P04156. TR-FRET read-out. inhibition, % at 13.8 µM. 370,000 tested, 0.43% active. AID 720596; in the data active = inhibition above about 24%; note: 0% = median of the test wells and 100% = reference compound wells
Mtb hypoxia inh – Mtb hypoxia fluorescent reporter inhibition | M. tuberculosis hypoxia-regulated fluorescent reporter, fluorescence | fluorescence inhibition, % (test concentration not listed) | 300,000 tested, 0.1% active | AID 1159583; in the data active = fluorescence inhibition mostly above about 23%, no sharp cut-off; inactive = mostly below about 17%
FBA Mtb inh – inhibits M. tuberculosis FBA enzyme. purified M. tuberculosis FBA, fluorescence read-out. inhibition, % at 1 µM. 360,000 tested, 2.3% active;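 note: 0% = vehicle and 100% = reference inhibitor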
Target sequence (P9WQA3 whole entry, looked up): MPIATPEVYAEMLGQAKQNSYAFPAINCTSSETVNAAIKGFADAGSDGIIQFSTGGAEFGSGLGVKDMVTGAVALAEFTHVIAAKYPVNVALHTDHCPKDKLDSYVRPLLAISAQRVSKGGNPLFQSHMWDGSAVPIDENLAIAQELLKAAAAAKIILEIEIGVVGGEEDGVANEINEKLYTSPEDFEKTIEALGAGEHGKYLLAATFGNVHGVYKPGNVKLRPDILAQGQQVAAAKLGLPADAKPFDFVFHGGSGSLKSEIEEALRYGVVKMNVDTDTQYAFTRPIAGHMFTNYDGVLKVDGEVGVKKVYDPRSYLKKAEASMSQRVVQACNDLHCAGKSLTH
Yp Topo-I inh – Y. pestis Topo-I inhibition via cleavage products. Y. pestis Topo-I cleavage product accumulation, plate reader. activity, % at 10 µM. 360,000 tested, 0.064% active. AID 504884; in the data active = activity above about 50%, passing the limit was not always enough
PrP 5UTR inh – suppresses PrP 5' UTR mRNA reporter expression. cell-based PrP 5' UTR mRNA reporter, plate reader. inhibition, % (no concentration beside the values). 340,000 tested, 0.35% active. AID 488862; in the data active = inhibition above about 52%; note: 0 = median of the neutral control wells
Mtb FBA confirm – Mtb FBA inhibition, confirmed | shares compounds with FBA Mtb inh | inhibition, % at 1 µM | 5,600 tested, 78% active | purified M. tuberculosis FBA, fluorescence read-out;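 note: 0% = vehicle wells and 100% = reference inhibitor wells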
GDH-TPI counter-2 – inhibits GDH-TPI coupling enzymes, flagging Mtb FBA hits. shares compounds with FBA Mtb inh. GDH-TPI coupled enzyme counterscreen, fluorescence. inhibition, % at 1 µM. 5,600 tested, 81% active; in the data active = inhibition above about 10%
Active calls of the source: *. Cut-off read from the data, not from the text of the source, unless noted: active = inhibition above about 27%; inactive = the rest.

For N#Cc1c(-c2ccco2)cc(-c2ccccc2)[nH]c1=O the results were GDH-TPI counter-1 14.7, PrPC TRFRET -3.3, FBA Mtb inh 77.8*, Yp Topo-I inh 8.9, PrP 5UTR inh -20.9, Mtb FBA confirm 79.9* and GDH-TPI counter-2 67.9*.
NC(=O)C1CC2(CC(c3cccc(NC(=O)COc4ccc(Cl)cc4)c3)=NO2)CN1C(=O)C(c1ccccc1)c1ccccc1 (stereo unspecified) was read as Mtb hypoxia inh 3.9.
Screening CN1CCCC1CCNc1ccc2oc3ccccc3c(=O)c2c1 (stereo unspecified) returned PrPC TRFRET -4.7 and Mtb hypoxia inh 11.7.
`COc1ccccc1-c1cc2nc(-c3ccccc3)cc(N3CCN(C(=O)c4ccoc4)CC3)n2n1` gave GDH-TPI counter-1 12.4, PrPC TRFRET 13.6, FBA Mtb inh 55.5*, Yp Topo-I inh 39.0, Mtb FBA confirm 4.4 and GDH-TPI counter-2 0.6.
For O=C(CN1CCN(Cc2ccccc2Cl)CC1)NN=C/C=C/c1ccccc1[N+](=O)[O-] the results were Mtb hypoxia inh -5.9.
`Cc1ccc(-c2nc3cc(N)ccc3o2)c(C)c1` gave GDH-TPI counter-1 8.8, PrPC TRFRET -1.8, Mtb hypoxia inh -8.7, FBA Mtb inh 10.2, Yp Topo-I inh -1.0 and PrP 5UTR inh -33.4.
CC(=NNc1nc2ccccc2[nH]1)c1ccc([N+](=O)[O-])cc1 was read as Mtb hypoxia inh 14.5.
COc1ccc(C(O)=C2C(=O)C(=O)N(c3nc(C)c(C)s3)C2c2ccco2)cc1 (stereo unspecified) was read as Mtb hypoxia inh 6.7.
Screening Cc1cccc(CN2C(=O)/C(=C\c3ccc(C(=O)NCCCN4CCN(C)CC4)cc3)Oc3ccccc32)c1 returned GDH-TPI counter-1 5.2, PrPC TRFRET -13.7, FBA Mtb inh 81.0*, Yp Topo-I inh -12.8, PrP 5UTR inh -10.3, Mtb FBA confirm 9.8 and GDH-TPI counter-2 -3.0.
For COc1ccc(C(=O)NN=Cc2ccc(OC)c(COc3c(F)c(F)cc(F)c3F)c2)cc1 the results were Mtb hypoxia inh 5.6.
`COc1cc2[nH]c3c(=O)n(CCN(C(C)C)C(C)C)cnc3c2cc1OC` gave GDH-TPI counter-1 14.3, PrPC TRFRET -12.0, Mtb hypoxia inh 1.4, FBA Mtb inh 55.2*, Yp Topo-I inh -7.5, PrP 5UTR inh -2.2, Mtb FBA confirm 5.8 and GDH-TPI counter-2 2.1.
CCOC(=O)C1CCN(C(=O)COc2ccc3c(C)cc(=O)oc3c2)CC1 was read as GDH-TPI counter-1 5.0, PrPC TRFRET 9.5, Mtb hypoxia inh 3.2, FBA Mtb inh 34.9*, Yp Topo-I inh 10.4, PrP 5UTR inh -9.7, Mtb FBA confirm 148.0* and GDH-TPI counter-2 135.8*.
`CC1(C)CC(=O)C2=C(C1)c1c(ccc3ccccc13)NC2c1ccco1` (stereo unspecified) gave GDH-TPI counter-1 1.1, PrPC TRFRET 4.2, Mtb hypoxia inh 3.3, FBA Mtb inh 86.6*, Yp Topo-I inh 1.6, PrP 5UTR inh -7.5, Mtb FBA confirm 103.7* and GDH-TPI counter-2 88.9*.
Screening O=C(NN=Cc1c[nH]c2ccccc12)C1CC(=O)N(c2ccccc2)C1 (stereo unspecified) returned Mtb hypoxia inh -4.3.
`Cc1c(C)c2c(OCC(=O)NCc3ccncc3)cc3c(c2oc1=O)CCC(C)(C)O3` gave GDH-TPI counter-1 7.8, PrPC TRFRET -4.5, FBA Mtb inh 30.6*, Yp Topo-I inh -4.2, PrP 5UTR inh -8.9, Mtb FBA confirm active and GDH-TPI counter-2 active.
O=C(NN=Cc1cccs1)c1cc(C2CC2)nc2ccccc12 was read as Mtb hypoxia inh 1.5.
N#Cc1nc(-c2ccc(Cl)cc2)oc1NCCc1ccccn1 was read as GDH-TPI counter-1 30.6*, PrPC TRFRET 4.8, Mtb hypoxia inh 9.0, FBA Mtb inh 28.1*, Yp Topo-I inh 0.3, PrP 5UTR inh -68.6, Mtb FBA confirm 87.8* and GDH-TPI counter-2 82.1*.

Bioassay records from PubChem.
